{
  "source": "PubChem BioAssay (NCATS)",
  "biological_target": "Tyrosyl-DNA phosphodiesterase 1 (Homo sapiens) (UniProt Q9NUW8)",
  "sequence (Q9NUW8 whole entry, looked up)": "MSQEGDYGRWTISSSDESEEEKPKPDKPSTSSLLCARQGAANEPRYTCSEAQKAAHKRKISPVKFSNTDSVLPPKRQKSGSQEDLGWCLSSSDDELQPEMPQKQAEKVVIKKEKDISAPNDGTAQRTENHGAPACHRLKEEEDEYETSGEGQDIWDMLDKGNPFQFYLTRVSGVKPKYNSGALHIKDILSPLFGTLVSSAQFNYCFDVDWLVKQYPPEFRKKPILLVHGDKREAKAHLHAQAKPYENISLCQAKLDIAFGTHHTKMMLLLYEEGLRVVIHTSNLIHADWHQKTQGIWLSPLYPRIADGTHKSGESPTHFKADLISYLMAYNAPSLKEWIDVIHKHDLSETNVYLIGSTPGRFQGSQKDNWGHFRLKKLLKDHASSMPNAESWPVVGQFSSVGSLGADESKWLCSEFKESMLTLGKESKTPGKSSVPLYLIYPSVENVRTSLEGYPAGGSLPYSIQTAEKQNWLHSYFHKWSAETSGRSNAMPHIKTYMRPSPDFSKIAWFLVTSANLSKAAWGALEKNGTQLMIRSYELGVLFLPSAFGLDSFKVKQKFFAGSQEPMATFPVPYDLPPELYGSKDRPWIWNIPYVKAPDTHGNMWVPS",
  "assay": "Confirmation Assay for Inhibitors of Tyrosyl-DNA Phosphodiesterase (TDP1) (AID 489007); further: nearly all actives have a fitted effect of over 40% in size",
  "settings": "recombinant human TDP1 enzymatic activity, dose-response",
  "procedure,_shortened": "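Recombinant human Tdp1 (1 nM final), expressed in E. coli, preincubated 15 min with compound. Then 15 nM 5'-biotin/3'-phosphotyrosine-FITC DNA substrate added for 5 min at room temperature. AlphaScreen beads (10 ug/ml) added for 10 min; cleavage gives signal loss.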",
  "note": "Inconclusive results are not listed. The source made the active and inactive calls. The call rests on the fitted dose curve; in most records, active means well fitted inhibition curve with a large enough effect; inconclusive means small, poorly fitted or top-dose-only effect; inactive means flat fitted curve, though single readings scatter. Potency means the concentration at half of the fitted maximal effect.",
  "data": [
    {"smiles": "Cc1ccccc1-c1cncnc1N(C)Cc1ccco1", "values": [
      {"measurement": "Potency", "result": "3.16 µM (active)"}
    ]}
  ]
}
